Among the data in PubChem BioAssay (NCATS) are Potency values, retold here.

Inconclusive results are not listed. Active and inactive are the calls of the source. Calls follow the shape of the dose curve; as a rule, active = well fitted curve in the direction sought with a large enough effect; inconclusive = small, poorly fitted or top-dose-only effect, or another doubt; inactive = no such curve, though single readings can be large; an effect the other way counts as inactive or inconclusive.
Potency is read from the fitted curve at half-maximal effect.

One assay deals with Zika virus NS2B-NS3 protease. The assay can be described thus: Primary screen GU AMC qHTS for Zika virus inhibitors (AID 1347154). Also: nearly all actives have a fitted effect of over 70% in size. The settings on record: Zika NS2B-NS3 unlinked protease, AMC fluorogenic substrate; series mostly up to 54.1 µM. A digest of the protocol:
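Unlinked Zika NS2B hydrophilic domain/NS3 protease domain noncovalent complex (25 nM final) in 10 mM Tris-HCl pH 8.0, 0.01% Tween 20, with AMC peptide substrate. Fluorescence (ex 340, em 450 nm) change over 15 min, room temperature; percent inhibition fitted to 4-parameter Hill equation.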
Consider `C=NC(C(=O)N[C@H]1C(=O)N2C1SC(C)(C)C2C(=O)O)c1ccccc1` (stereo partly drawn), for which the Potency is 26.7 µM (active). `O=C1CC2(CCCC2)CC(=O)N1CCCCNCC1COc2ccccc2O1` (stereo not drawn): the Potency result was “inactive”. As to `CC#CC(=O)Nc1cc2c(Nc3ccc(F)c(Cl)c3)ncnc2cn1`, the Potency result was “inactive”. `O=C(O)C(Cc1ccc2c(c1)oc1ccccc12)NCP(=O)(O)O` (stereo not drawn): the Potency entry was “inactive”. With `NC(=NCc1ccc(Cl)cc1Cl)NC(=O)c1nc(Cl)c(N)nc1N`, the Potency result was “inactive”. Consider `OCC(O)COc1cccc2ccccc12` (stereo not drawn), for which the Potency entry was “inactive”. Consider `S=C(NCCCc1cnc[nH]1)NCCCN(Cc1ccc(Cl)c(Cl)c1)c1ccc(Br)cn1`, for which the Potency result is “inactive”. The same measure, in the same setting: under `CCCCc1nn(-c2ccccc2C(F)(F)F)c(=O)n1Cc1ccc(-c2ccccc2S(=O)(=O)NC(=O)c2sccc2C)cc1` stands 21.2 µM (active); under `CSc1ccc([C@H]2CN3CCC[C@H]3c3ccccc32)cc1`, “inactive”. In the case of `O=C(O)c1cc(N(Cc2ccccc2O)Cc2cc(O)ccc2O)ccc1O`, the Potency result is “inactive”.

For the compound `CC12CCC3c4ccc(O)cc4CCC3C1CCC2O` (stereo not drawn), the Potency result is “inactive”.

Turning to `NC(C(=O)O)c1ccc(P(=O)(O)O)cc1` (stereo not drawn), the Potency entry is “inactive”.

Tested on in the next assay: not listed separately
The assay can be described thus: ZIKV-mCherry secondary qHTS for Zika virus inhibitors (AID 1347158). The settings on record: Vero cells, ZIKV-mCherry infection imaging, 48-72 h; series mostly up to 49.2 µM. The method, boiled down: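 After overnight seeding at 37 °C, Vero cells receive compound and then ZIKV-mCherry (MOI 1). Following 48-72 h infection, cells are fixed, counterstained with Hoechst, and imaged; percent infected cells is derived from an mCherry intensity cut-off of 450 RFU.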
(In general: Quantitative high-throughput screening tests each substance at several concentrations.)
On to `Clc1ccc(-c2nn3c(COc4cc(Cl)c(OCc5nnc6sc(-c7ccc(Cl)cc7)nn56)cc4Cl)nnc3s2)cc1`, for which the Potency entry is “inactive”. Consider `O=C(O)c1cccc(-c2cc(C(F)(F)F)ccc2Cl)c1`, for which the Potency entry was “inactive”.

With `Clc1nc2n[nH]nc2nc1Cl`, the Potency entry is “inactive”. Take `C[C@@H](NC(=O)c1ccc(Cl)cc1)c1c(-c2ccc(F)cc2)noc1C(=O)O`: the Potency result was “inactive”. For `N#Cc1ccc(OCC2CN(Cc3cccc(C(F)(F)F)c3)C(=O)c3c(ccnc3-c3ccc(OCC(=O)O)cc3)O2)cc1` (stereo not drawn), the Potency result was “inactive”. Regarding `COc1cc(O)c2c(=O)cc(-c3ccc(OC)c(-c4c(O)cc(O)c5c(=O)cc(-c6ccc(O)cc6)oc45)c3)oc2c1`, the Potency was 11.2 µM (active).

Tested on in a further assay: not listed separately
The assay can be described thus: Confirmatory screen NINDS Rhodamine qHTS for Zika virus inhibitors (AID 1347161). Also: nearly all actives have a fitted effect of over 60% in size. The settings on record: purified enzyme assay, Rhodamine110 substrate fluorescence, 15 min; series mostly up to 114 µM. A digest of the protocol: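 Single-chain NS2B-NS3 protease, 25 nM, pH 8.0; compounds preincubated 15 min. Activity: Rhodamine110 release from 1.5 microM substrate over 15 min, room temperature, data fitted to 4-parameter Hill.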
For `Clc1ccc(-c2nn3c(COc4cc(Cl)c(OCc5nnc6sc(-c7ccc(Cl)cc7)nn56)cc4Cl)nnc3s2)cc1`, the Potency was 6.31 µM (active). For `CCOc1nc2cccc(C(=O)OC(C)OC(=O)OC3CCCCC3)c2n1Cc1ccc(-c2ccccc2-c2nn[nH]n2)cc1` (stereo not drawn), the Potency was 1.24 µM (active). As to `CC(C)=CCCC1(C)C=Cc2c(O)c3c(c(CC=C(C)C)c2O1)OC12C(=CCCC1C(C)(C)O[C@@]2(C/C=C(\C)C(=O)O)C(=O)O)C3=O` (stereo partly drawn), the Potency is 1.39 µM (active). As to `Clc1ccc(-c2nn3c(COc4cccc(OCc5nnc6sc(-c7ccc(Cl)cc7)nn56)c4)nnc3s2)cc1`, the Potency is 20 µM (active). Same read-out and setting: the same measure for `O=C(O)c1cc(NCc2cc(O)ccc2O)ccc1O`: 12.4 µM (active). In the case of `CN(C)[C@@H]1C(=O)C(C(=O)NCN2CCCC2)=C(O)[C@@]2(O)C(=O)C3=C(O)c4c(O)cccc4[C@@](C)(O)[C@H]3C[C@@H]12`, the Potency was 1.97 µM (active). Regarding `Clc1nc2n[nH]nc2nc1Cl`, the Potency is 5.62 µM (active). For the compound `Clc1cc(OCc2nnc3sc(Cc4ccccc4)nn23)c(Cl)cc1OCc1nnc2sc(Cc3ccccc3)nn12`, the Potency is 3.55 µM (active). As to `Cc1cc(C)cc(C(=O)N(C)[C@H](Cc2ccc(-c3ccccc3)cc2)C(=O)N[C@@H](Cc2c[nH]c3ccccc23)C(=O)O)c1`, the Potency was 1.75 µM (active). `CCCCc1nn(-c2ccccc2C(F)(F)F)c(=O)n1Cc1ccc(-c2ccccc2S(=O)(=O)NC(=O)c2sccc2C)cc1`: the Potency is 4.41 µM (active). Regarding `Cc1c(-c2ccc(O)cc2)nn(-c2ccc(O)cc2)c1-c1ccc(OCCN2CCCCC2)cc1`, the Potency entry is “inactive”. Consider `CO[C@H]1C[C@@H](O[C@@H]2/C(C)=C/C[C@@H]3C[C@@H](C[C@]4(CC[C@H](C)[C@@H](C5CCCCC5)O4)O3)OC(=O)[C@@H]3C=C(C)/C(=N/O)[C@H]4OC/C(=C\C=C\[C@@H]2C)[C@]43O)O[C@@H](C)[C@H]1O`, for which the Potency is 22 µM (active).

A further assay has as its system Zika virus NS2B-NS3 protease (linked). The assay can be described thus: 384 well plate NINDS AMC confirmatory qHTS for Zika virus inhibitors (AID 1347163). Also: nearly all actives have a fitted effect of over 50% in size. The settings on record: Recombinant NS2B-NS3 protease, Ac-VKTGKR-AMC fluorescence; series mostly up to 1 mM. The method, boiled down: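 Linked protease 5/30/60 nM final; cpds up to 1 mM final, ~15 min preinc. Substrate Ac-VKTGKR-AMC 30 microM final. RT, dark, 25 min; FI ex 355/em 460; normalized to no-enzyme/no-inhibitor ctrls.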
In the case of `Clc1ccc(-c2nn3c(COc4cc(Cl)c(OCc5nnc6sc(-c7ccc(Cl)cc7)nn56)cc4Cl)nnc3s2)cc1`, the Potency was 14.1 µM (active). On the same count and under the same terms, the same measure for `CC(C)=CCCC1(C)C=Cc2c(O)c3c(c(CC=C(C)C)c2O1)OC12C(=CCCC1C(C)(C)O[C@@]2(C/C=C(\C)C(=O)O)C(=O)O)C3=O` (stereo partly drawn): 158 µM (active); for `Clc1ccc(-c2nn3c(COc4cccc(OCc5nnc6sc(-c7ccc(Cl)cc7)nn56)c4)nnc3s2)cc1`: 12.6 µM (active); for `COc1cc(O)c2c(=O)cc(-c3ccc(OC)c(-c4c(O)cc(O)c5c(=O)cc(-c6ccc(O)cc6)oc45)c3)oc2c1`: 35.5 µM (active).

Another assay relates to Zika virus NS2B-NS3 protease (linked construct). The assay can be described thus: 384 well plate NINDS Rhodamine confirmatory qHTS for Zika virus inhibitors (AID 1347164). Also: nearly all actives have a fitted effect of over 65% in size. The settings on record: rhodamine-110 peptide substrate fluorescence; series mostly up to 1 mM. A digest of the protocol: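 Linked protease at a final 5 nM, 30 nM or 60 nM was preincubated ~15 min with compounds, then given 10 microM Ac-LKRR-Rhodamine 110. Fluorescence (ex 485/em 538 nm) after 25 min in the dark at room temperature.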
On to `Clc1ccc(-c2nn3c(COc4cc(Cl)c(OCc5nnc6sc(-c7ccc(Cl)cc7)nn56)cc4Cl)nnc3s2)cc1`, for which the Potency is 28.2 µM (active). With `CCOc1nc2cccc(C(=O)OC(C)OC(=O)OC3CCCCC3)c2n1Cc1ccc(-c2ccccc2-c2nn[nH]n2)cc1` (stereo not drawn), the Potency is 12.6 µM (active). In the case of `CC(C)=CCCC1(C)C=Cc2c(O)c3c(c(CC=C(C)C)c2O1)OC12C(=CCCC1C(C)(C)O[C@@]2(C/C=C(\C)C(=O)O)C(=O)O)C3=O` (stereo partly drawn), the Potency is 22.4 µM (active). In the case of `O=C(O)c1cc(NCc2cc(O)ccc2O)ccc1O`, the Potency is 22.4 µM (active). Regarding `N#Cc1ccc(OCC2CN(Cc3cccc(C(F)(F)F)c3)C(=O)c3c(ccnc3-c3ccc(OCC(=O)O)cc3)O2)cc1` (stereo not drawn), the Potency was 39.8 µM (active). On the same count and under the same terms, under `Clc1cc(OCc2nnc3sc(Cc4ccccc4)nn23)c(Cl)cc1OCc1nnc2sc(Cc3ccccc3)nn12` stands 7.94 µM (active); under `Cc1cc(C)cc(C(=O)N(C)[C@H](Cc2ccc(-c3ccccc3)cc2)C(=O)N[C@@H](Cc2c[nH]c3ccccc23)C(=O)O)c1`, 28.2 µM (active); under `CCCCc1nn(-c2ccccc2C(F)(F)F)c(=O)n1Cc1ccc(-c2ccccc2S(=O)(=O)NC(=O)c2sccc2C)cc1`, 28.2 µM (active). The same measure, in the same setting: under `COc1cc(O)c2c(=O)cc(-c3ccc(OC)c(-c4c(O)cc(O)c5c(=O)cc(-c6ccc(O)cc6)oc45)c3)oc2c1` stands 112 µM (active).
